Measurements: PubChem BioAssay AID1053205 (Broad Institute, 2014)
Results with a measured potency or affinity are listed apart. Results filed as inconclusive are left out. Active and inactive are the calls of the source.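 The calls were made as follows: active = compounds lowering the FRET ratio whose fitted half-maximal concentration is at most twice their top tested dose; inconclusive = flat partial drop between 30 and 70 percent, or bad fit; inactive = the rest.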

Target: Voltage-dependent L-type calcium channel subunit alpha-1D (Homo sapiens) (UniProt Q01668)
Experiment: inhibitors of CaV1.3 ICDI-IQ binding, dose response, cell-based, HEK293, YFP-IQ/CFP-ICDI FRET, cherry-picks (AID 1053205)
Settings: HEK293 YFP-IQ/CFP-ICDI FRET ratio, 10 min; series mostly up to 35 µM

Voltage-dependent L-type calcium channel subunit alpha-1D (Homo sapiens), sequence (Q01668 whole entry, looked up): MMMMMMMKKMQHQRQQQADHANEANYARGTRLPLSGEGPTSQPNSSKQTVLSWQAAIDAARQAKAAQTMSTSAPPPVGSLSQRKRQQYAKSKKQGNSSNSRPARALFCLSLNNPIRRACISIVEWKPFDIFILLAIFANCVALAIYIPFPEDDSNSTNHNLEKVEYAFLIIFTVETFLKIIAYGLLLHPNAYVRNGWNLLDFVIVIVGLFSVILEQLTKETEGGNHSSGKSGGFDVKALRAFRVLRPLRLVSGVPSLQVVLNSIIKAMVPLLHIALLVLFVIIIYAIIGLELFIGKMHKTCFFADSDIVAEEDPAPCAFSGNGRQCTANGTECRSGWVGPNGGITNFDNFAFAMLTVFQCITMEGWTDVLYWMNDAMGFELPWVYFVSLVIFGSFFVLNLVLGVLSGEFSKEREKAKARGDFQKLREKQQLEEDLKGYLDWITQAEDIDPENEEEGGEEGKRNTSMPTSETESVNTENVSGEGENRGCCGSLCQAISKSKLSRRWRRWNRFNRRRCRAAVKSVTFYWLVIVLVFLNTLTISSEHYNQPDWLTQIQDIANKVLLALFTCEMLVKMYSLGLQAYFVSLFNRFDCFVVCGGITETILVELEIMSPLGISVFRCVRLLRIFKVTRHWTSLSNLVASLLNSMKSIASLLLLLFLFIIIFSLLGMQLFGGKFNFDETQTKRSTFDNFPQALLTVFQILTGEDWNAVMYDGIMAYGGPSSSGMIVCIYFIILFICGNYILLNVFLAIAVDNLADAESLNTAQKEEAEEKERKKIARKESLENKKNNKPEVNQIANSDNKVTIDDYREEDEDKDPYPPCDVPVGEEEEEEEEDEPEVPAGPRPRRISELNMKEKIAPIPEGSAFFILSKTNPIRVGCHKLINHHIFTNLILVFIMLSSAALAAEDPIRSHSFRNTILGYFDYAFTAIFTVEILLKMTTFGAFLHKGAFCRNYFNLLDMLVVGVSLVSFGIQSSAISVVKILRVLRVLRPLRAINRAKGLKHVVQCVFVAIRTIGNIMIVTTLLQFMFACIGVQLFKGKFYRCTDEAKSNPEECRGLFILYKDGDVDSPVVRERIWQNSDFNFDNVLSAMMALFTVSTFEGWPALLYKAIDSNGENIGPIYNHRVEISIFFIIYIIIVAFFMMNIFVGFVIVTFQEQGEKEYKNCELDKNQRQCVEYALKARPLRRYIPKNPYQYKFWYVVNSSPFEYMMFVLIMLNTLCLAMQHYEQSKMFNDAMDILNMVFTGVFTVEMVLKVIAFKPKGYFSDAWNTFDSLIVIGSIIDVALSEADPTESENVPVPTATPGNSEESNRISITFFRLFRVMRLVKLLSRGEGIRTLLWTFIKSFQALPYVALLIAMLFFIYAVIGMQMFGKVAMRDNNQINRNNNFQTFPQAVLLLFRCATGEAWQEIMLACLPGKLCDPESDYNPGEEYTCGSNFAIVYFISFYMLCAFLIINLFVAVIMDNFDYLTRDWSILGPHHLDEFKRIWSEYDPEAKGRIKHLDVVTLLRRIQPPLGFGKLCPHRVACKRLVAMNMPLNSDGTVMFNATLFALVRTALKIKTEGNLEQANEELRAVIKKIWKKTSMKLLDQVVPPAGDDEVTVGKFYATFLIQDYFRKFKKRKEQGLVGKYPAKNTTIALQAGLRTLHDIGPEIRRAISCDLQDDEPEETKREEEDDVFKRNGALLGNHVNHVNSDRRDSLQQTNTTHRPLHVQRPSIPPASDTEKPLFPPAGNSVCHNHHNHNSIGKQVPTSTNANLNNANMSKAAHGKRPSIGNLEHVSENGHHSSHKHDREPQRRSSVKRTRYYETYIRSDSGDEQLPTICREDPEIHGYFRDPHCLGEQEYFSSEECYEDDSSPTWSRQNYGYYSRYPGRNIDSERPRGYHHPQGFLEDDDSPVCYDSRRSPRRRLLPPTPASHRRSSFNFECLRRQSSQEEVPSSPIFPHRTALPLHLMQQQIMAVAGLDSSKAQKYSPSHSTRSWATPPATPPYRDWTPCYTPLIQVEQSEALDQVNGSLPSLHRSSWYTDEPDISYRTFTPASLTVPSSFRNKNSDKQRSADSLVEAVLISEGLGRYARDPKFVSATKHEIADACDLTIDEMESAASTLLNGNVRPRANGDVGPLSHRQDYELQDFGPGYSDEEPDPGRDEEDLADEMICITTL

outcome, inactive:
O=C(O)c1ccc(N/N=C/c2ccc(-c3ccccc3Cl)o2)cc1
C/C(=N\NC(=O)CC#N)c1cc2ccc(O)cc2oc1=O
CCOC(=O)C(NC(=O)c1ccccc1)(OCC1(CC)COC1)C(F)(F)F (stereo unspecified)
Cc1cccn2c(=O)c3cc(C(=O)NC(C)c4ccccc4)c(=N)n(CCCn4ccnc4)c3nc12 (stereo unspecified)
CCOc1ccc(C(=O)c2cc3ccc(O)cc3oc2=O)cc1
N#Cc1ccc(/C=C\c2nccc3c2[nH]c2ccccc23)cc1
COc1cc(/C=C(\C#N)C(=O)NC(C)C)cc(Cl)c1O
CC1CCN(C(=O)COc2cccc3c2CCN(Cc2ccccc2)C3=O)CC1
COc1ccc(Cn2nnnc2C(CC(C)C)N2CCC(C(N)=O)CC2)cc1 (stereo unspecified)
COc1ccc(C2c3ccc(O)cc3Oc3ncn4nc(-c5ccccn5)nc4c32)cc1 (stereo unspecified)
CC(C)CCn1c(CN2CC(C)OC(C)C2)nc2c1c(=O)n(C)c(=O)n2C (stereo unspecified)
Cc1c(C(=O)NCc2cccc([N+](=O)[O-])c2)sc(=O)n1Cc1cccc(F)c1
N#Cc1c2ccc(O)cc2n2ccccc12
O=C(CCCn1c(=O)c2sccc2n(Cc2cc(=O)n3ccccc3n2)c1=O)NCc1ccco1
CCCOc1ccc(C(=O)NNC(=S)NC(=O)c2ccco2)cc1
CC(=O)c1cccc(-c2ccnc3c2CC(C(=O)NCc2ccc(F)c(F)c2)O3)c1 (stereo unspecified)
Nn1c(SCC(=O)N2CCCC2)nnc1-c1cccs1
Nc1ccc2nc(-c3ccccc3)cnc2c1
O=C(c1ccccc1)N1CCN(c2ccc(NCc3ccc4c(c3)OCO4)cc2)CC1
COc1ccccc1/C=N/Nc1nc(C)cc(=O)[nH]1
O=c1[nH]c2ccccc2nc1/C=C/c1ccccc1
